According to the supplement of paper PMC11219838:
A number with no mark means an inactive call.

Key:
Settings in all cases: 60 µM; 5 days; temperature: 20 °C
Meloidogyne hapla J2 = test: proportion of mobile M. hapla J2 relative to DMSO control (fraction of DMSO control); higher = more viable, less nematicidal, active = 0.7 or less
Procedure, shortened: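 Two biological replicates were run and averaged, each on 96-well plates in which about 25 M. hapla J2 sat in distilled water per well. Compound was pinned in to give 60 µM final and 0.6% v/v DMSO, and the sealed plates were shaken at 200 rpm and 20 °C for 5 days before 2 µL 1 M NaOH was added. Mobility was scored microscopically and divided by the mean from the plate's DMSO-only wells, of which there were eight.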

[1] = tested on: Caenorhabditis elegans dauer (daf-2(e1370)); test: proportion of mobile C. elegans dauer larvae relative to DMSO control (fraction of DMSO control); higher = more viable, less nematicidal, active = 0.63 or less; extreme values may be limits of the assay
Procedure, shortened: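 Synchronized C. elegans daf-2(e1370) larvae were held at 25 °C for 48 h on MYOB plates with E. coli OP50 to form dauers, and about 20 dauers were added per 96-well well in liquid NGM. Compound was pinned to 60 µM final (0.6% v/v DMSO), and sealed plates were shaken at 200 rpm for 5 days at 20 °C. The proportion of mobile worms was scored under a dissection microscope relative to DMSO controls and averaged over two biological replicates.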

Ditylenchus dipsaci = test: proportion of mobile D. dipsaci (mixed stage) relative to DMSO control (fraction of DMSO control); higher = more viable, less nematicidal, active = 0.86 or less; extreme values may be limits of the assay
Procedure, shortened: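 The worms, D. dipsaci raised on pea plants in Gamborg B-5 agar, were recovered through a filter funnel into water. Each well of a 96-well plate then held about 20 of them in distilled water plus pinned compound at 60 µM final (0.6% v/v DMSO), and the sealed plates were shaken at 200 rpm at 20 °C for 5 days. Following addition of 2 µL 1 M NaOH, mobile worms were counted by microscopy, and mobility was expressed against DMSO controls as the average of two biological replicates.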

| SMILES | proportion of mobile M. hapla J2 (Meloidogyne hapla J2) | proportion of mobile C. elegans dauer larvae [1] | proportion of mobile D. dipsaci (Ditylenchus dipsaci) |
| --- | --- | --- | --- |
| COc1cccc(NC(=O)c2ccccc2-c2nc(-c3ccc(F)cc3)no2)c1 | 0.822 | 1 | 1 |
| COc1ccc(-c2nnc(SCC(=O)Nc3cccc(Cl)c3Cl)o2)cc1 | 0.932 | 1 | 1 |
| COc1ccc(-c2noc(-c3cccc(Br)c3)n2)cc1 | 0.987 | 1 | 1 |
| Cc1ccc(OCc2nc(-c3cccnc3)no2)c(Br)c1 | 0.992 | 1 | 1 |
| Ic1ccc(CSc2nnc(-c3ccco3)o2)cc1 | 0.872 | 1 | 1 |
| Cc1ccc(NC(=O)CSc2nnc(-c3ccccc3)o2)cc1F | 1.02 | 1 | 1 |
| Fc1ccc(-c2noc(-c3ccc(F)cc3)n2)cc1 | 1.01 | 1 | 1 |
| CCC(=O)Nc1ccccc1-c1nc(-c2ccccn2)no1 | 0.865 | 1 | 1 |
| Cc1ccc(-c2noc(-c3ccccc3OCC(N)=O)n2)cc1 | 1.04 | 1 | 1 |
| c1ccc(CSc2nnc(-c3cccnc3)o2)cc1 | 0.391 (active) | 1 | 1 |
| Cc1ccccc1-c1nc(-c2ccccc2Cl)no1 | 0.985 | 1 | 1 |
| COc1ccc(Cl)cc1-c1noc(-c2ccccc2)n1 | 1.02 | 1 | 1 |
| Cc1ccc(-c2nc(-c3ccccc3Cl)no2)c(Cl)c1 | 0.942 | 1 | 1 |
| CCNC(=O)c1ccccc1-c1nc(-c2ccc(OC)cc2)no1 | 0.785 | 1 | 1 |
| O=C(Nc1ccc(-c2noc(-c3ccc(F)cc3)n2)cc1)c1ccc(Br)o1 | 0.972 | 1 | 1 |
| FC(F)(F)c1cccc(-c2noc(-c3cccs3)n2)c1 | 0.893 | 1 | 1 |
| CCCOc1ccc(-c2ccc(-c3nc(-c4cccnc4)no3)cc2)cc1 | 1.02 | 1 | 1 |
